About 83,000 compounds went through this panel and 20% of them were active in at least one assay; those are over-represented in the sample as a whole.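 48-hour exposure, single concentration, 96-well plates; percent growth endpoint where 0 means no net growth. Active: below 10.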 A number with no mark means an inactive call. Calls of active or inactive are those of the source.
How the values were obtained:
Test in all cases: NCI-60 one-dose screen, 48 h (100 = growth as untreated, 0 = no growth, -100 = all killed)
Conditions in all cases: 10 µM
K-562 leukemia = tested on: K-562 leukemia
MALME-3M melanoma = tested on: MALME-3M melanoma
MDA-MB-231 breast = tested on: MDA-MB-231 breast
RXF 393 renal = tested on: RXF 393 renal
SF-268 CNS = tested on: SF-268 CNS
SF-295 CNS = tested on: SF-295 CNS
SF-539 CNS = tested on: SF-539 CNS
UACC-257 melanoma = tested on: UACC-257 melanoma
M14 melanoma = tested on: M14 melanoma
HCT-15 colon = tested on: HCT-15 colon

Structure (SMILES)	growth (K-562 leukemia)	growth (MALME-3M melanoma)	growth (MDA-MB-231 breast)	growth (RXF 393 renal)	growth (SF-268 CNS)	growth (SF-295 CNS)	growth (SF-539 CNS)	growth (UACC-257 melanoma)	growth (M14 melanoma)	growth (HCT-15 colon)
O=C1/C(=C\c2ccccc2)CN(C(=O)c2ccccc2F)C/C1=C\c1ccccc1	0.045% (active)	-34.5% (active)	12.7%	-78.2% (active)	16.9%	6.51% (active)	40.5%	-10.1% (active)	-59.5% (active)	-28.5% (active)
CCOC(=O)N1C/C(=C/c2ccc(F)cc2)C(=O)/C(=C/c2ccc(F)cc2)C1	3.36% (active)	-36.8% (active)	-2.86% (active)	-83.4% (active)	-12% (active)	-22% (active)	3.86% (active)	-14.7% (active)	-69% (active)	-63.4% (active)
COc1ccc2c(c1)O/C(=C\c1ncc([N+](=O)[O-])n1C)C2=O	1.57% (active)	-65.6% (active)	-10.3% (active)	-72% (active)	-17.6% (active)	-34.6% (active)	-60.9% (active)	-57% (active)	-54.6% (active)	2.5% (active)
O=C(Nc1ccc(OS(=O)(=O)c2ccccc2)cc1)C12CC3CC(CC(C3)C1)C2	13%	55.8%	19.9%	26.8%	78.6%	45.6%	19.7%	37.8%	47.2%	29.9%
Cc1cccc2c(NCCN(C)C)c3cccc(C(=O)NCCN(C)C)c3nc12	-24.5% (active)	7.06% (active)	5.41% (active)	8.33% (active)	11.3%	7.5% (active)	11.6%	-20.6% (active)	11.7%	-46.5% (active)
CCCCOc1ccc(NC(=O)Nc2nnc(C)s2)cc1	83.8%	118%	90.7%	110%	109%	87.4%	95.3%	22.5%	91.4%	99.5%
N#Cc1ncc(-c2cc(F)c(F)c(F)c2)c(NC2CCCCCC2)n1	92%	131%	91.7%	84.7%	82.3%	89.3%	97.5%	93.6%	101%	85.2%
Cc1ccc(C)c(C(O)(c2cc(C)ccc2C)C2(O)CCCCC2)c1	87.3%	91.7%	96.9%	91%	94.2%	95.9%	94.6%	102%	98.6%	94.5%
N#Cc1c(C#N)c(SSc2c(C#N)c(C#N)c(N)n2-c2ccccc2)n(-c2ccccc2)c1N	-17.7% (active)	95.1%	100%	98.8%	112%	115%	103%	103%	115%	102%
c1ccc(CP(Cc2ccccc2)c2ccccc2)cc1	83.4%	82.3%	98.3%	113%	110%	82.4%	110%	95.5%	95.4%	95.1%
Fc1cc(C(F)(F)F)ccc1-c1cncnc1NC1CCCCCC1	91.3%	118%	91%	88.5%	115%	94.5%	94.8%	93.9%	105%	95.6%
CSc1nn(-c2ccccc2)c2ncnc(Oc3ccc(C)cc3)c12	88.9%	91.6%	66.9%	68.9%	90.7%	93.1%	94.5%	93%	90.5%	93.5%
CSc1nc(=O)n(Cc2ccc(F)cc2)c(=O)n1Cc1ccc(C)cc1	91.1%	97.6%	103%	113%	96.6%	79.8%	108%	106%	99.7%	102%
C(CCCC1=NCCO1)CCCC1=NCCO1	110%	106%	104%	95.6%	104%	101%	101%	104%	109%	99.3%
COc1cc(/C=C/C(=O)c2ccc(Cl)cc2)ccc1OS(=O)(=O)c1ccc(C)cc1	14.9%	101%	90.9%	117%	102%	94.2%	111%	110%	105%	66%
CCOC(=O)c1ccoc1	93.8%	100%	128%	110%	108%	108%	95.6%	80.3%	106%	97%
Cc1nc2ccccc2c(N)c1-c1cc(C)c2c(C)nc3ccccc3c2n1	-36.1% (active)	95.3%	-80.2% (active)	-80.3% (active)	-67.5% (active)	85.2%	-71.9% (active)	105%	39.3%	-90% (active)
C#Cc1ccc(-n2c(/C=C/c3ccc(C(F)(F)F)cc3)nc3ncccc3c2=O)cc1	4.03% (active)	39.1%	56.9%	-10.4% (active)	31.4%	32.6%	45.2%	29%	10.7%	22.3%
COc1ccc(OC)c(/C=C/c2nc(SC)n(-c3ccc(Cl)cc3)n2)c1	30.7%	44.8%	91.7%	59.7%	91.7%	46.8%	88.5%	87.3%	60%	58.9%
CCOC(=O)CCC(NC(=O)c1ccc(N)cc1)C(=O)OCC (stereo not given)	112%	88.2%	126%	129%	99.7%	136%	97.6%	101%	91.3%	98.7%
O=C1/C(=C/c2ccc(Cl)cc2)SC(=Nc2ccc(Cl)cc2)N1Cc1nc2ccccc2[nH]1	58.2%	48.9%	59.2%	91.5%	74.4%	68.2%	101%	87.2%	92.4%	64.1%
N=C(N)c1ccc(-c2ccc(-c3ccco3)o2)cc1	7.46% (active)	53%	52.4%	62.5%	74.4%	61.4%	83.1%	64.2%	74%	31.2%
Cn1c([N+](=O)[O-])cnc1/C=C1\Oc2ccc(Cl)cc2C1=O	1.86% (active)	-55% (active)	-22.5% (active)	-70.5% (active)	-32.1% (active)	-17.3% (active)	-50.3% (active)	-41.7% (active)	-33% (active)	-8.74% (active)
CC(C)C[C@H](NC(=O)[C@H](Cc1cccc2ccccc12)NS(=O)(=O)c1cccc2cccnc12)B(O)O	-17.7% (active)	-76.9% (active)	-4.94% (active)	15.9%	0.092% (active)	-70.5% (active)	-34.1% (active)	15.4%	-47.4% (active)	-65.8% (active)
N#CC1=C(Nc2ccccc2Cl)SC(c2ccccc2O)NC1=O (stereo not given)	102%	116%	113%	121%	112%	113%	99.6%	37.1%	109%	119%
COc1cc2cc3c(nc2cc1OC)CCN3Cc1ccc(NC(=O)Nc2cc(C(F)(F)F)cc(C(F)(F)F)c2)cc1	49.8%	92.1%	57.4%	82.5%	78.6%	69.6%	86.8%	89%	77.4%	76.1%
COc1ccc(C2=Nc3c(C)nn(-c4ccccc4)c3NC(c3ccc(Oc4ccnc5cc(Cl)ccc45)c(OC)c3)C2)cc1 (stereo not given)	62.2%	95.6%	58%	80.4%	78.8%	93.1%	92.2%	98.3%	95.1%	62.9%

From PubChem BioAssay (NCI)
